Laboratory results as given in article PMC4081100, “A DNA-binding-site landscape and regulatory network analysis for NAC transcription factors in Arabidopsis thaliana”.

Key:
Assay in all cases: universal protein binding microarray (PBM); transcription factors of Arabidopsis thaliana; high values mean tight binding
GST-ANAC092(1-176) = target: T1, GST-ANAC092(1-176) (Arabidopsis thaliana, UniProt Q9FKA0 1-176); details: protein: recombinant; tags: GST; chain copies: 2; dsDNA, one strand shown
T1 sequence: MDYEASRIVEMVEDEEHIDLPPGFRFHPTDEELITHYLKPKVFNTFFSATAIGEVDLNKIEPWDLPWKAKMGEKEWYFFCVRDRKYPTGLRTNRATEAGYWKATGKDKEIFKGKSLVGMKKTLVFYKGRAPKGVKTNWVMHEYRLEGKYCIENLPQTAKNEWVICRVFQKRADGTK
Method in brief: (§1)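 Cells were induced to make GST-tagged NAC-domain, full-length or DNA-binding-domain proteins, and zinc acetate was added for zinc-finger proteins. These proteins were purified on glutathione–Sepharose 4B, quantified by A280 or anti-GST western blot, and applied in duplicate at 200 to 500 nM final to custom all-10-mer Agilent 4 × 180K arrays that primer extension had made double-stranded. Binding is given as the normalised enrichment score (E-score) for scored gapped and ungapped 8-mers.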

GST-ANAC019 NAC domain = target: T2, GST-ANAC019 NAC domain (Arabidopsis thaliana, UniProt Q9C932 14-162); details: protein: recombinant; tags: GST; chain copies: 2; dsDNA, one strand shown
T2 sequence: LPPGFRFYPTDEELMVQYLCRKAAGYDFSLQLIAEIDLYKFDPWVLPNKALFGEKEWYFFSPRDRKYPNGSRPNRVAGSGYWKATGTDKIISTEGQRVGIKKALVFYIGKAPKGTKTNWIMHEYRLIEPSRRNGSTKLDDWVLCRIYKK
Method in brief: as §1

[1] = target: T3, GST-ANAC092(1-285) full length (Arabidopsis thaliana, UniProt Q9FKA0 1-285); details: protein: recombinant; tags: GST; chain copies: 2; dsDNA, one strand shown
T3 sequence: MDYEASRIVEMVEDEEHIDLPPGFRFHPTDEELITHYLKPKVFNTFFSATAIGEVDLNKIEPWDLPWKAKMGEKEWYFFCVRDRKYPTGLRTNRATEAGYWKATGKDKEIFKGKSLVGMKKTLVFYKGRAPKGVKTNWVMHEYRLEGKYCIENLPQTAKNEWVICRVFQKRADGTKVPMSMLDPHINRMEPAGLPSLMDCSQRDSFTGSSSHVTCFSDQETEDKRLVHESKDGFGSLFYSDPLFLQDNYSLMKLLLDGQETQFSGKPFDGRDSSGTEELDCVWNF
Method in brief: as §1

GST-NTL8 NAC domain = target: T4, GST-NTL8 NAC domain (Arabidopsis thaliana, UniProt Q9XIN7 14-156); details: protein: recombinant; tags: GST; chain copies: 2; dsDNA, one strand shown
T4 sequence: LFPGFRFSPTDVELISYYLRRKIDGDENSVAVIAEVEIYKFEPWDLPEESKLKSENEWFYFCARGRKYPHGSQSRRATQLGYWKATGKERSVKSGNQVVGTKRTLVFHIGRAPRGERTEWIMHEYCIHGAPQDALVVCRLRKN
Method in brief: as §1

GST-WRKY1(266-371) = GST-WRKY1(266-371) (Arabidopsis thaliana, UniProt Q9SI37 266-371); details: protein: recombinant; tags: GST; dsDNA, one strand shown
GST-WRKY1(266-371), sequence (Q9SI37 266-371): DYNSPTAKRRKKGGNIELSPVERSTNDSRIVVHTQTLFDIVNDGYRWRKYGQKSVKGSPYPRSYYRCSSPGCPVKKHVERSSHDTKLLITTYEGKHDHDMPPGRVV
Method in brief: as §1

GST-NTL6(1-168) = GST-NTL6(1-168) (Arabidopsis thaliana, UniProt Q9SCK6 1-168); details: protein: recombinant; tags: GST; chain copies: 2; dsDNA, one strand shown
GST-NTL6(1-168), sequence (Q9SCK6 1-168): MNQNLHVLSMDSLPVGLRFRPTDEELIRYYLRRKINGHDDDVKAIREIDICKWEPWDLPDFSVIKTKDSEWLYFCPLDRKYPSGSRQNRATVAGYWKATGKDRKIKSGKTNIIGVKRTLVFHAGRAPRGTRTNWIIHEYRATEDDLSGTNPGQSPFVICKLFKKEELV
Method in brief: as §1

GST-NAP(1-166) = target: T5, GST-NAP(1-166) (Arabidopsis thaliana, UniProt O49255 1-166); details: protein: recombinant; tags: GST; chain copies: 2; dsDNA, one strand shown
T5 sequence: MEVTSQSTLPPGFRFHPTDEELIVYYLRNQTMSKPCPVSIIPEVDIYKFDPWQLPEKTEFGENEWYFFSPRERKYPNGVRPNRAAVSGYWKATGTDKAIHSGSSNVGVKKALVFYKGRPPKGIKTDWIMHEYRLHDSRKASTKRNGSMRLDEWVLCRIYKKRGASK
Method in brief: as §1

GST-NST2(1-184) = target: T6, GST-NST2(1-184) (Arabidopsis thaliana, UniProt Q9M274 1-184); details: protein: recombinant; tags: GST; chain copies: 2; dsDNA, one strand shown
T6 sequence: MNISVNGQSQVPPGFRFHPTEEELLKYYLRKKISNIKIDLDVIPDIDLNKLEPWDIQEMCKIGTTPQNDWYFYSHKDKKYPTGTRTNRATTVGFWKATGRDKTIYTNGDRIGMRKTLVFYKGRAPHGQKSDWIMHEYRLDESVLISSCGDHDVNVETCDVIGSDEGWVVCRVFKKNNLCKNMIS
Method in brief: as §1

GST-ATAF1 NAC domain = target: T7, GST-ATAF1 NAC domain (Arabidopsis thaliana, UniProt Q39013 7-158); details: protein: recombinant; tags: GST; chain copies: 2; dsDNA, one strand shown
T7 sequence: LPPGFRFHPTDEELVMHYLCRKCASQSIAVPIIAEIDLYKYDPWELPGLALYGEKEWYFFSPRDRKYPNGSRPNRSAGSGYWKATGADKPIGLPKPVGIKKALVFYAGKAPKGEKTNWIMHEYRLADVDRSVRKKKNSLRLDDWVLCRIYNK
Method in brief: as §1

Sequence: AGGTTACC
- binding signal (GST-ANAC092(1-176)): 0.0662 E-score
- binding signal (GST-ANAC019 NAC domain): 0.0729 E-score
- binding signal [1]: 0.182 E-score
- binding signal (GST-NTL8 NAC domain): 0.437 E-score

Sequence: ATTGACCG
- binding signal [1]: 0.0505 E-score
- binding signal (GST-WRKY1(266-371)): 0.487 E-score

Sequence: ATTCCCCC
- binding signal (GST-NTL6(1-168)): 0.146 E-score
- binding signal (GST-NTL8 NAC domain): 0.402 E-score

Sequence: GAGGGAAA
- binding signal (GST-ANAC092(1-176)): 0.11 E-score
- binding signal (GST-NTL6(1-168)): 0.11 E-score
- binding signal (GST-ANAC019 NAC domain): 0.154 E-score
- binding signal (GST-NAP(1-166)): 0.0766 E-score
- binding signal (GST-NTL8 NAC domain): 0.472 E-score

Sequence: GGAGGAAA
- binding signal (GST-ANAC092(1-176)): 0.124 E-score
- binding signal (GST-NTL6(1-168)): 0.146 E-score
- binding signal (GST-NTL8 NAC domain): 0.459 E-score

Sequence: CGGTCAAA
- binding signal (GST-NST2(1-184)): 0.0603 E-score
- binding signal (GST-NTL8 NAC domain): 0.0552 E-score
- binding signal (GST-WRKY1(266-371)): 0.49 E-score

Sequence: CCTCTGAC
- binding signal (GST-NTL8 NAC domain): 0.12 E-score
- binding signal (GST-WRKY1(266-371)): 0.408 E-score

Sequence: AGGTCAAC
- binding signal (GST-ATAF1 NAC domain): 0.051 E-score
- binding signal (GST-NTL8 NAC domain): 0.0726 E-score
- binding signal (GST-WRKY1(266-371)): 0.492 E-score

Sequence: TGAGTCAA
- binding signal [1]: 0.0797 E-score
- binding signal (GST-WRKY1(266-371)): 0.48 E-score

Sequence: CGGTCAAC
- binding signal (GST-NAP(1-166)): 0.118 E-score
- binding signal (GST-WRKY1(266-371)): 0.495 E-score

Sequence: GGGTTGAC
- binding signal (GST-NAP(1-166)): 0.0845 E-score
- binding signal (GST-WRKY1(266-371)): 0.477 E-score

Sequence: GACCGTCA
- binding signal (GST-NAP(1-166)): 0.0503 E-score
- binding signal (GST-WRKY1(266-371)): 0.407 E-score

Sequence: GTCGTTGA
- binding signal [1]: 0.0529 E-score
- binding signal (GST-NST2(1-184)): 0.0569 E-score
- binding signal (GST-WRKY1(266-371)): 0.43 E-score

Sequence: CGGGGTCA
- binding signal (GST-NTL8 NAC domain): 0.107 E-score
- binding signal (GST-WRKY1(266-371)): 0.412 E-score

Sequence: GGTCAATA
- binding signal [1]: 0.0505 E-score
- binding signal (GST-NAP(1-166)): 0.0842 E-score
- binding signal (GST-WRKY1(266-371)): 0.482 E-score

Sequence: CCTTTCCC
- binding signal (GST-ANAC092(1-176)): 0.088 E-score
- binding signal (GST-NTL6(1-168)): 0.11 E-score
- binding signal (GST-ANAC019 NAC domain): 0.0681 E-score
- binding signal (GST-NTL8 NAC domain): 0.421 E-score

Sequence: CGAGGTCA
- binding signal (GST-NTL8 NAC domain): 0.0549 E-score
- binding signal (GST-WRKY1(266-371)): 0.425 E-score

Sequence: AAGTCGTC
- binding signal (GST-NAP(1-166)): 0.156 E-score
- binding signal (GST-WRKY1(266-371)): 0.419 E-score

Sequence: AGTCGTCG
- binding signal (GST-NAP(1-166)): 0.119 E-score
- binding signal (GST-WRKY1(266-371)): 0.432 E-score

Sequence: CAATTGAC
- binding signal (GST-NAP(1-166)): 0.054 E-score
- binding signal (GST-WRKY1(266-371)): 0.435 E-score

Sequence: GGGGGGAA
- binding signal (GST-NTL8 NAC domain): 0.453 E-score

Sequence: TACGGTCA
- binding signal (GST-NAP(1-166)): 0.0976 E-score
- binding signal (GST-WRKY1(266-371)): 0.442 E-score

Sequence: ACATTGAC
- binding signal (GST-NAP(1-166)): 0.0505 E-score
- binding signal (GST-WRKY1(266-371)): 0.465 E-score

Sequence: AGGGTCAA
- binding signal (GST-NTL8 NAC domain): 0.0535 E-score
- binding signal (GST-WRKY1(266-371)): 0.483 E-score

Sequence: ACGGTCAG
- binding signal (GST-NTL8 NAC domain): 0.0654 E-score
- binding signal (GST-WRKY1(266-371)): 0.432 E-score

Sequence: GGGAAACC
- binding signal (GST-ANAC092(1-176)): 0.144 E-score
- binding signal (GST-NTL8 NAC domain): 0.443 E-score

Sequence: AGGGTAAC
- binding signal (GST-ANAC092(1-176)): 0.059 E-score
- binding signal (GST-NTL6(1-168)): 0.0788 E-score
- binding signal [1]: 0.0751 E-score
- binding signal (GST-NTL8 NAC domain): 0.416 E-score

Sequence: GGTCTTCA
- binding signal (GST-NAP(1-166)): 0.0664 E-score
- binding signal (GST-WRKY1(266-371)): 0.431 E-score

Sequence: GTCAAGAC
- binding signal [1]: 0.0871 E-score
- binding signal (GST-WRKY1(266-371)): 0.446 E-score

Sequence: ACGACCAA
- binding signal (GST-NAP(1-166)): 0.103 E-score
- binding signal (GST-WRKY1(266-371)): 0.416 E-score

Sequence: AGGTAACC
- binding signal (GST-ANAC092(1-176)): 0.148 E-score
- binding signal (GST-NTL6(1-168)): 0.105 E-score
- binding signal [1]: 0.137 E-score
- binding signal (GST-NTL8 NAC domain): 0.442 E-score

Sequence: AGTCAAGC
- binding signal (GST-NTL8 NAC domain): 0.0828 E-score
- binding signal (GST-WRKY1(266-371)): 0.459 E-score
